Data on 24 molecules can be found in PubChem BioAssay (Tox21).

Experiment [1] concerns the target Progesterone receptor (Homo sapiens) (UniProt P06401). The experiment is described as follows: qHTS assay to identify small molecule antagonists of the progesterone receptor (PR) signaling pathway (AID 1346795; active = well fitted inhibition curve with a large enough effect in the signal ratio in the repeat runs, not every such curve was filed as active; the % refers to the signal ratio; note: potency is the fitted concentration of half-maximal effect). The essentials: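 Screening used a GripTite HEK293T line with PR-responsive UAS-beta-lactamase. Cells were challenged with compound in the presence of 1 nM R5020 final for 16 hr at 37C; B/G FRET substrate, 2 hr room temperature, fluorescence.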
For orientation: Quantitative high-throughput screening tests each substance at several concentrations.

The nature of experiment [2]: qHTS assay to identify small molecule antagonists of the progesterone receptor (PR) signaling pathway - cell viability counter screen (AID 1346798). Note: series mostly up to about 92 µM; nearly all actives have a fitted effect of over 50% in size. The essentials:
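Measures cytotoxicity in parallel with the PR antagonist reporter read: HEK293T PR-UAS-bla cells get compound and R5020 for 16 hr, and remaining viable cells are quantified by CellTiter-Glo luminescence.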

Experiment [3] in a line: qHTS assay to identify small molecule agonists of the progesterone receptor (PR) signaling pathway - cell viability counter screen (AID 1346799; calls by dose curve; note: nearly all actives have a fitted effect of over 45% in size; note: potency is the fitted concentration of half-maximal effect). The method, boiled down: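 Using the same plates as the PR reporter screen, HEK293T PR-UAS-bla cells received compounds for 16 hr at 37C and were then lysed with CellTiter-Glo; luminescence was read 30 min later at room temperature.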

A short description of experiment [4]: qHTS assay to identify small molecule agonists of the TGF-beta/Smad signaling pathway - cell viability counter screen (AID 1346829). Note: top concentration of the series differs between compounds; nearly all actives have a fitted effect of over 45% in size. The essentials: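 Cytotoxicity counter screen: CellTiter-Glo luminescence (30 min, room temperature) measured in the SBE-bla HEK 293T reporter wells after 5 hr compound treatment at 37 C and the 2 hr substrate step.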
Experiment [5] is described as follows: qHTS assay to identify small molecule agonists of the TGF-beta/Smad signaling pathway (AID 1346859; active = well fitted activation curve with a large enough effect in the signal ratio in the repeat runs, not every such curve was filed as active; the % refers to the signal ratio; note: series mostly up to about 77 µM). The essentials: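 Beta-lactamase reporter activity downstream of Smad binding elements was measured in stably transfected HEK 293T cells; compounds were incubated for 5 hr, substrate for 2 hr at room temperature.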
Experiment [6] addresses Thyrotropin-releasing hormone receptor (Homo sapiens) (UniProt P34981). Nature of the experiment: qHTS assay to identify small molecule antagonists of the thyrotropin-releasing hormone receptor (TRHR) signaling pathway (AID 1346877; active = well fitted inhibition curve with a large enough effect in the repeat runs, not every such curve was filed as active; note: series mostly up to about 51 µM). The essentials: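 Kinetic fluorescence (3 min, 1 s resolution) following stimulation with TRH at 1 nM final; HEK293 cells bearing human TRHR; 5 min compound preincubation at RT; concentration-response over 15 points, triplicates.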

Experiment [7] shares this target. Nature of the experiment: qHTS assay to identify small molecule agonists of the thyrotropin-releasing hormone receptor (TRHR) signaling pathway (AID 1346891; calls by dose curve;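 note: HEK293 cells expressing TRHR with calcium dye readout; series mostly up to about 58 µM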). The method, boiled down: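 Overnight-plated (18 h, 37 °C, 5% CO2) TRHR-Hek293 cells; 2 h calcium dye at 37 °C; compound in DMSO; 3-min kinetic fluorescence read.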
Experiment [8] in a line: Human pregnane X receptor (PXR) small molecule agonists, qHTS cell viability counter screen (AID 1346977). Note: nearly all actives have a fitted effect of over 50% in size. Note: potency is the fitted concentration of half-maximal effect. The method, boiled down:
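After a 5hr pre-incubation, PXR-Luc HepG2 cells received compounds plus positive control in DMSO and were kept 24hr at 37C. Cell viability was quantified by fluorescence from CellTiter-Fluor added for the final hour.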

Experiment [9] is described as follows: Caspase-3/7 induction in HepG2 cells by small molecules, qHTS assay (AID 1346978). Note: nearly all actives have a fitted effect of over 15% in size. Note: potency is the fitted concentration of half-maximal effect. The method, boiled down: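 Wild-type HepG2 cells, 2,000/well, settled 5 hr at 37 C and 5% CO2, then compound-treated for 17 hr; caspase-3/7 activity read by luminescent Caspase-Glo 3/7 after 30 min at room temperature.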
Experiment [10] can be described thus: qHTS assay to identify small molecule antagonists of the TGF-beta/Smad signaling pathway - cell viability counter screen (AID 1346824). Note: nearly all actives have a fitted effect of over 50% in size. The method, boiled down:
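SBE-bla HEK 293T cells, incubated overnight, then compound plus 0.25 ng/mL TGF-beta1 (stock added) for 5 hr at 37 C. Viability was read in the same wells by CellTiter-Glo luminescence after 30 min at room temperature.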

Each structure is given as a SMILES string. Several values for one entry are separate records, joined by “and”; a condition that tells them apart may be missing. Equal values may be shown once. Values without a mark were called inactive. Records with an inconclusive call do not appear. Activity calls are given as the source filed them. Unless noted, calls come from the whole dose curve; as a rule, active = well fitted curve in the direction sought with a large enough effect in the repeat runs; inconclusive = weak or mixed curves; inactive = no such curve, though single readings can be large; an effect the other way counts as inactive or inconclusive. Starred links: 1 amine or outer side, 2 acyl side, 3 side chain; linkers in the order of their positions; H or OH if unused. Positions of bridges follow the written chain, without caps; N, C: chain ends. Non-standard residues stand in square brackets, D forms with d. Residues, ends and D or L forms follow the SMILES beside them. Chains are numbered I, II in the order given. Actinocin(9to1) = Cc1c2oc3c(C)ccc(C(=O)[*:1])c3nc-2c(C(=O)[*:2])c(N)c1=O; NMeV = CN[C@H](C(=O)O)C(C)C; Sar = CNCC(=O)O
% is set by controls: 0 for no effect and ±100 for the full control effect.

Sequence of Thyrotropin-releasing hormone receptor (Homo sapiens) (P34981 whole entry, looked up): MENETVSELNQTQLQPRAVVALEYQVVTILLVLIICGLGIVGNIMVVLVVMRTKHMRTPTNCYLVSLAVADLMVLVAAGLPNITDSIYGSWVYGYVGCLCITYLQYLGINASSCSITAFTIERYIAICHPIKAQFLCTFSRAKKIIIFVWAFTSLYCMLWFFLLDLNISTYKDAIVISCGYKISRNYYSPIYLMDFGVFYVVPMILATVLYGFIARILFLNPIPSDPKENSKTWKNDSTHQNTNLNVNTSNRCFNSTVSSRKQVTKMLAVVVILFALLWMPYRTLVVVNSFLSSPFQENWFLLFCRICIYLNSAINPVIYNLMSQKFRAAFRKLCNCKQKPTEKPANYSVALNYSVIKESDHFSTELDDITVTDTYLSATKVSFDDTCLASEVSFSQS
Sequence of Progesterone receptor (Homo sapiens) (P06401 whole entry, looked up): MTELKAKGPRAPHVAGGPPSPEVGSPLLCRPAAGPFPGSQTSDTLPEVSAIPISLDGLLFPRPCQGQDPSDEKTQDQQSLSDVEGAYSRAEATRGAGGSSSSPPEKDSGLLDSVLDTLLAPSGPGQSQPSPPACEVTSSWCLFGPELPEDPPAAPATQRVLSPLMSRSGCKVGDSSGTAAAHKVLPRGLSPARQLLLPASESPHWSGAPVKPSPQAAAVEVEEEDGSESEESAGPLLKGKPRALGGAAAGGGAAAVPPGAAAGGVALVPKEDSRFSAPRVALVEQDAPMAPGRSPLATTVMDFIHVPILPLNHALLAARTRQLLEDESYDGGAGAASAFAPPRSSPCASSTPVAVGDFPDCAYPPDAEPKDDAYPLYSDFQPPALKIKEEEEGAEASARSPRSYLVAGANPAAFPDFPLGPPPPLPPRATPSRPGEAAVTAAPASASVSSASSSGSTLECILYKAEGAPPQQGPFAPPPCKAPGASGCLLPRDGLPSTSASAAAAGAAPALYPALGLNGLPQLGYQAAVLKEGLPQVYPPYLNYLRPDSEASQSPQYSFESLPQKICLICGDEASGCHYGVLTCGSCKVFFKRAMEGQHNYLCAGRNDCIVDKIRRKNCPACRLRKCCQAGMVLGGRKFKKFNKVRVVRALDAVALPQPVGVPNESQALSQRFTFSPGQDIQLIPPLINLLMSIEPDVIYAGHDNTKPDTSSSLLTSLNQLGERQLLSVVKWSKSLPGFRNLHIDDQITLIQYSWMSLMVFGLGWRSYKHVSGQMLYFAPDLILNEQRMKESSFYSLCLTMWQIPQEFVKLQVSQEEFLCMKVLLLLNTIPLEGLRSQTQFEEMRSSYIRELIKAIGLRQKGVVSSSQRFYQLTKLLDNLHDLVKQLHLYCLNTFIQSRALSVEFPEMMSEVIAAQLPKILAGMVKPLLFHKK

Take `Oc1ccc(Cl)cc1Cc1cc(Cl)ccc1O`: the Potency in [1] was 15.6 µM (active) and 15.4 µM (active) and 18.8 µM (active); in [3], 69.8 µM (active); in experiment [8], 35.5 µM (active) and 30.6 µM (active) and 16.8 µM (active). For the same molecule, the Potency result in [2], in experiment [4], in experiment [6], in [7] and in [9] was “inactive” throughout. For the same molecule, in [5], the outcome was inactive.
On to `CC(N)=O`, for which the Potency result in experiment [1], in experiment [2], in [10], in experiment [4], in [6] and in experiment [7] was “inactive” each time. The Potency result in [8] and in [9] was “inactive” in each case. Besides, the molecule was called inactive in experiment [5].
With `COC(c1ccccc1)(c1ccccc1)[C@H](Oc1nc(C)cc(C)n1)C(=O)O`, the Potency entry in [1], in experiment [3], in experiment [10], in experiment [4], in [8] and in experiment [9] was “inactive” in each case. Moreover, in experiment [5], the result was inactive.
With `CC[C@H]1CN2CCc3cc(OC)c(OC)cc3[C@@H]2C[C@@H]1C[C@H]1NCCc2cc(OC)c(OC)cc21`, the Potency in experiment [1] is 0.772 µM (active); in experiment [8], 24.4 nM (active) and 10.6 nM (active). For the same molecule, the Potency entry in [2], in experiment [3], in [10], in [4] and in [9] was “inactive” throughout. Further, the molecule was called inactive in [5].
As to `CCCCCCCCCCCCCCCCCl`, in experiment [1], the activity change, negative = inhibition is 4.71% [at 18.9 µM]. Also, the figures for the activity change, negative = cytotoxicity in experiment [2], in experiment [4] and in experiment [8] were -2.11% [at 18.9 µM], 1.73% [at 15.8 µM] and 0.261% [at 19 µM], respectively. The viability change, negative = cytotoxic in experiment [10] is 1.48% [at 15.8 µM]. Further, the results for the activation in experiment [5] and in [7] were 0.675% [at 15.8 µM] and -0.271% [at 11.8 µM], respectively. In addition, the activity, negative = inhibition in experiment [6] is 3.5% [at 10.5 µM]. Moreover, the caspase activation in [9] was -0.588% [at 19 µM].
As to `Cc1cccc([N+](=O)[O-])c1C(=O)O`, the Potency entry in experiment [1], in experiment [2], in experiment [3], in experiment [10], in [4] and in experiment [8] was “inactive” each time. Further, in [9], the Potency entry is “inactive”. The call in [5] was inactive.
`O=C(Oc1ccccc1)c1ccccc1O`: the Potency entry in [1], in experiment [2], in experiment [3], in experiment [10], in experiment [4] and in experiment [8] was “inactive” throughout. Besides, the Potency entry in experiment [9] was “inactive”. Besides, in [5], the outcome was inactive.
In the case of `O=C(O)Cn1cnnn1`, the Potency result in experiment [1], in experiment [2], in experiment [10], in experiment [4], in experiment [6] and in [7] was “inactive” each time. The Potency entry in experiment [8] and in experiment [9] was “inactive” in each case. Besides, the outcome in experiment [5] was inactive.
With `COc1cc(C(=S)N2CCOCC2)ccc1O`, the Potency entry in experiment [1], in [2], in [3], in [10], in experiment [4] and in experiment [8] was “inactive” in each case. In addition, in experiment [9], the Potency entry was “inactive”. The outcome in experiment [5] was inactive.
For the molecule `NCCO`, the Potency result in experiment [1], in [2], in [3], in experiment [10], in experiment [4] and in experiment [8] was “inactive” throughout. Moreover, the Potency result in experiment [9] is “inactive”. Further, the molecule was called inactive in experiment [5].
In the case of `O=C1Nc2ccccc2C1(c1ccc(O)cc1)c1ccc(O)cc1`, in experiment [1], the Potency was 54.5 µM (active). Also, the Potency result in experiment [10], in [4], in experiment [8] and in experiment [9] was “inactive” throughout. Also, the outcome in experiment [5] was inactive.
Consider `N[C@@H]1CONC1=O`, for which the Potency result in experiment [1], in experiment [2], in [3], in [10], in experiment [4] and in [8] was “inactive” throughout. Further, in experiment [9], the Potency result is “inactive”. The result in [5] was inactive.
Turning to `CCCOC(=O)c1cc(O)c(O)c(O)c1`, the Potency result in [1], in experiment [2], in experiment [3], in experiment [10], in experiment [4] and in experiment [9] was “inactive” throughout. In addition, the result in [5] was inactive.
`O=Nc1ccc(Nc2ccccc2)cc1`: the Potency in [1] was 54.5 µM (active). Also, the Potency entry in [10], in experiment [4], in [6] and in experiment [9] was “inactive” throughout. Besides, the call in experiment [5] was inactive.
For the molecule `CC(=O)O[C@]1(C(C)=O)CC[C@H]2[C@@H]3C[C@H](C)C4=CC(=O)CC[C@]4(C)[C@H]3CC[C@@]21C`, the Potency result in [1], in experiment [10], in experiment [4], in experiment [8] and in experiment [9] was “inactive” each time.
As to `COc1ccc(COC(C)=O)cc1`, the Potency entry in experiment [1], in [2], in [3], in experiment [10], in experiment [4] and in experiment [8] was “inactive” throughout. In addition, in [9], the Potency entry was “inactive”. For the same molecule, the molecule was classed as inactive in [5].
Regarding `CC(C(O)c1ccc(O)cc1)N1CCC(Cc2ccccc2)CC1` (centres undefined), the Potency entry in experiment [1], in [2], in [10], in [4], in experiment [6] and in [8] was “inactive” each time. Also, the Potency entry in experiment [9] was “inactive”. Also, the molecule was called inactive in experiment [5].
In the case of `Cc1c2oc3c(C)ccc(C(=O)N[C@@H]4C(=O)N[C@H](C(C)C)C(=O)N5CCC[C@H]5C(=O)N(C)CC(=O)N(C)[C@@H](C(C)C)C(=O)O[C@@H]4C)c3nc-2c(C(=O)N[C@@H]2C(=O)N[C@H](C(C)C)C(=O)N3CCC[C@H]3C(=O)N(C)CC(=O)N(C)[C@@H](C(C)C)C(=O)O[C@@H]2C)c(N)c1=O` (I: T[dV]P[Sar][NMeV] / II: T[dV]P[Sar][NMeV]; ester I:1-I:C, II:1-II:C; linker I:N-II:N via Actinocin(9to1)), the Potency was 26.6 nM (active) and 33.5 nM (active) in experiment [1]; 29.8 nM (active) and 47.3 nM (active) in experiment [8]; 13.3 nM (active) and 18.8 nM (active) in experiment [9]. The Potency result in experiment [10], in experiment [4] and in experiment [6] was “inactive” each time. In addition, the molecule was classed as inactive in experiment [5].
For `O=C(O)CP(=O)(O)O`, the Potency result in [1], in experiment [2], in [3], in experiment [10], in experiment [4] and in experiment [8] was “inactive” throughout. Further, the Potency result in experiment [9] is “inactive”. In experiment [5], the outcome was inactive.
Take `Nc1cc(S(=O)(=O)O)cc2cc(S(=O)(=O)O)cc(O)c12`: the Potency result in experiment [1], in experiment [2], in [10], in experiment [4], in experiment [6] and in experiment [7] was “inactive” each time. Further, the Potency entry in experiment [9] was “inactive”. In addition, the molecule was classed as inactive in [5].
As for `C#CC(C)(CC)OC(=O)c1ccccc1C(=O)O` (centres undefined), the Potency result in experiment [1], in experiment [3], in [10], in experiment [4], in experiment [8] and in [9] was “inactive” throughout. Further, the result in [5] was inactive.
For `CCN(CC)C(=S)SSC(=S)N(CC)CC`, the Potency in [1] is 0.237 µM (active); in [9] it was 611 nM (active) and 395 nM (active). The Potency result in experiment [3], in experiment [10], in experiment [4], in [6] and in [7] was “inactive” in each case. In addition, the call in experiment [5] was inactive.
Take `[Cl][In]([Cl])[Cl]`: the Potency entry in experiment [1], in [10], in [4], in experiment [6], in [7] and in experiment [8] was “inactive” each time. Also, the Potency entry in experiment [9] was “inactive”. The call in experiment [5] was inactive.
Regarding `Cc1cc(C2(c3cc(C)c(O)cc3C)OS(=O)(=O)c3ccccc32)c(C)cc1O`, the Potency was 61.1 µM (active) in experiment [1]; 35.5 µM (active) and 13.7 µM (active) in [8]. Further, the Potency entry in experiment [3], in experiment [10], in experiment [4] and in experiment [9] was “inactive” in each case. In addition, the result in experiment [5] was inactive.
